Test results published in PubChem BioAssay (NCI).
Compounds without any hit were thinned out: in the full panel of roughly 83,000, 20% have a hit.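 Plates (96-well) were seeded with cells, treated with compound at one concentration, and incubated for 48 hours before percent growth was determined.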 Calls of active or inactive are those of the source. How the source made its calls: active means growth percent below 10; inactive means the rest.

What follows are molecules tested on K-562 leukemia (assay: NCI-60 one-dose screen, 48 h (100 = growth as untreated, 0 = no growth, -100 = all killed)). Details: 10 µM unless noted.

Q: For `CCN(CC)S(=O)(=O)c1ccc2[nH]c(=O)cc(C(=O)Nc3ccc(OC)cc3OC)c2c1`, which growth is on record?
A: 115% (inactive)

Q: Which growth does the source give for `COc1ccc(/C=C/C(=O)OCC(=O)NNC(=O)c2ccccc2)cc1OC` here?
A: 90.2% (inactive)

Q: `COc1ncc(-c2ccc3ncnc(Nc4cccc(Cl)c4)c3c2)cc1N(S(C)(=O)=O)S(C)(=O)=O` was tested. Which growth did it give?
A: 94.2% (inactive)

Q: Which growth does the source give for `Cc1c(C(=O)NCc2ccccc2)[n+](=O)c2cc(F)ccc2n1[O-]` here?
A: 214% (inactive)

Q: With `COc1cc(Br)c(OC)cc1Br` as the molecule, how does the growth read?
A: 104% (inactive)

Q: With `CN1CCN(CCCOc2ccc3nc(Nc4ccc(C(F)(F)F)c(Cl)c4)ccc3c2)CC1` as the molecule, how does the growth read?
A: -47.2% (active)

Q: `CC(=O)c1cc(C(=O)c2ccc3c(c2)Sc2ccccc2N3)c2cc(C)ccn12` was tested. Which growth did it give?
A: 5% (active)

Q: How did the growth turn out when `Cc1cc(C(=O)O)c(N)c(C)n1` was run?
A: 104% (inactive)

Q: `c1ccc2c(c1)Oc1ccccc1C2C1c2ccccc2Oc2ccccc21` was tested. Which growth did it give?
A: 93.6% (inactive)

Q: Which growth does the source give for `CC/C=C\C[C@H](O)C/C=C1/C(=O)C(Cl)=C[C@@H]1C/C=C\CCCC(=O)O` here?
A: 3.74% (active)

Q: With `O=C(Nc1ccc(I)cc1)c1cc([N+](=O)[O-])ccc1O` as the molecule, how does the growth read?
A: 18.7% (inactive)

Q: Which growth does the source give for `O=C(CSc1nc(-c2ccc(Cl)cc2)cn1-c1ccc(Cl)cc1)c1ccc(Br)cc1` here?
A: 86.4% (inactive)

Q: `N#CC1=C(N)n2nc(-c3ccncc3)nc2NC1c1cccc2ccccc12` (stereo unspecified) was tested. Which growth did it give?
A: 80.9% (inactive)

Q: `Cc1ccc2nc(-c3c(CCCO)noc3N)[nH]c(=O)c2c1` was tested. Which growth did it give?
A: 68% (inactive)

Q: Which growth does the source give for `COc1ccc(/C(=N\O)c2cc(OC)c(OC)c(OC)c2)c(OC)c1N` here?
A: 7.11% (active)

Q: For `CCOc1ccc(/C=C/C=N/NC(N)=S)cc1`, which growth is on record?
A: 56% (inactive)

Q: `C=C1C(=O)O[C@H]2[C@H]1CC/C(COC(=O)NCCc1cccc(OC)c1)=C\CC[C@@]1(C)O[C@@H]21` was tested. Which growth did it give?
A: 11.5% (inactive)

Q: For `Cc1c(C2=NNC(c3ccc4c(c3)OCO4)C2)[n+]([O-])c2ccccc2[n+]1[O-]` (stereo unspecified), which growth is on record?
A: 91.2% (inactive)

Q: For `O=S(=O)(NCCCNc1cc(-c2cn(-c3ccccc3)nc2-c2cccc(O)c2)ccn1)c1ccc(Br)cc1`, which growth is on record?
A: -21.3% (active)

Q: Which growth does the source give for `COc1cccc2nc(Nc3ccc(NC(=O)c4ccc5ncccc5c4)cc3)ccc12` here?
A: 60.1% (inactive)

Q: How did the growth turn out when `COc1ncc(-c2ccc3ncnc(Nc4cccc(Cl)c4)c3c2)cc1NS(=O)(=O)CCN1CCOCC1` was run?
A: 45.8% (inactive)

Q: Which growth does the source give for `O=C(OCCCCOC(=O)n1cnc2ccccc21)n1cnc2ccccc21` here?
A: 101% (inactive)

Q: `Cc1cc(C)c2c(=O)[nH]c(SCC(=O)Nc3cccc(S(=O)(=O)N(C)C)c3)nc2n1` was tested. Which growth did it give?
A: 94.1% (inactive)

Q: `Cc1ccc(S(=O)(=O)OCC(=O)Nc2ccc(C(=O)O)c(O)c2)cc1` was tested. Which growth did it give?
A: 70.2% (inactive)

Q: How did the growth turn out when `CN(C)c1nc(N)c(N=O)c(N)n1` was run?
A: 103% (inactive)

Q: For `Cc1nc2scc(-c3ccccc3)n2c(=O)c1CCO`, which growth is on record?
A: 98.4% (inactive)

Q: For `Cc1ccc2c(c1)C(C)Cc1c(ncnc1-n1cnc3ccccc31)N2C` (stereo unspecified), which growth is on record?
A: 6.64% (active)

Q: With `O=S(=O)(NCCNc1cc(-c2cn(-c3ccccc3)nc2-c2ccccc2)ccn1)c1cccc2ccccc12` as the molecule, how does the growth read?
A: 20.7% (inactive)

Q: Which growth does the source give for `CCCCCCOc1ccc(C2(Cl)c3ccccc3N(C)c3ccccc32)cc1` here?
A: 48.8% (inactive)

Q: `CN(C)C1CCC(NC2=CC(=O)C=CC2=O)CC1` (stereo unspecified) was tested. Which growth did it give?
A: 111% (inactive)

Q: `CC(=O)N1Cc2ccccc2C(C)Cc2cc(Cl)ccc21` (stereo unspecified) was tested. Which growth did it give?
A: 102% (inactive)

Q: `NC(N)=NC(N)=Nc1ccccc1-c1ccccc1` was tested. Which growth did it give?
A: 104% (inactive)

Q: With `Cc1oc2ncnc(Nc3ccccc3)c2c1C(=O)NCCO` as the molecule, how does the growth read?
A: 29.4% (inactive)

Q: With `Cc1cc(NC(=O)COC(=O)c2sc3cc(F)ccc3c2Cl)no1` as the molecule, how does the growth read?
A: 111% (inactive)

Q: Which growth does the source give for `CC1(C)OC2COC3(C(=O)O)OC(C)(C)OC3C2O1` (stereo unspecified) here?
A: 101% (inactive)

Q: How did the growth turn out when `C/C(=C\c1csc(C)n1)[C@@H]1C[C@@H]2O[C@]2(C)CCC[C@H](C)[C@H](O)[C@@H](C)C(=O)C(C)(C)[C@@H](O)CC(=O)N1` was run?
A: 1.67% (active)

Q: `COc1cc2c(cc1OCCCCn1c(-c3cc(=O)c4ccccc4o3)nc3ccccc31)N=C[C@@H]1CCCN1C2=O` was tested. Which growth did it give?
A: 72.3% (inactive)

Q: How did the growth turn out when `COc1cc(-c2csc(NC(=O)c3cc(C(F)(F)F)cc(C(F)(F)F)c3)n2)cc(OC)c1OC` was run?
A: 14.4% (inactive)

The molecules below were run on MALME-3M melanoma in the same assay as above. Details: 10 µM unless noted.

Q: `CCN(CC)S(=O)(=O)c1ccc2[nH]c(=O)cc(C(=O)Nc3ccc(OC)cc3OC)c2c1` was tested. Which growth did it give?
A: 118% (inactive)

Q: With `COc1ccc(/C=C/C(=O)OCC(=O)NNC(=O)c2ccccc2)cc1OC` as the molecule, how does the growth read?
A: 105% (inactive)

Q: `COc1ncc(-c2ccc3ncnc(Nc4cccc(Cl)c4)c3c2)cc1N(S(C)(=O)=O)S(C)(=O)=O` was tested. Which growth did it give?
A: 44.8% (inactive)

Q: `Cc1c(C(=O)NCc2ccccc2)[n+](=O)c2cc(F)ccc2n1[O-]` was tested. Which growth did it give?
A: 114% (inactive)

Q: How did the growth turn out when `COc1cc(Br)c(OC)cc1Br` was run?
A: 75.4% (inactive)

Q: For `CN1CCN(CCCOc2ccc3nc(Nc4ccc(C(F)(F)F)c(Cl)c4)ccc3c2)CC1`, which growth is on record?
A: -47.1% (active)

Q: For `CC(=O)c1cc(C(=O)c2ccc3c(c2)Sc2ccccc2N3)c2cc(C)ccn12`, which growth is on record?
A: 68.2% (inactive)

Q: How did the growth turn out when `Cc1cc(C(=O)O)c(N)c(C)n1` was run?
A: 109% (inactive)

Q: `c1ccc2c(c1)Oc1ccccc1C2C1c2ccccc2Oc2ccccc21` was tested. Which growth did it give?
A: 108% (inactive)

Q: `CC/C=C\C[C@H](O)C/C=C1/C(=O)C(Cl)=C[C@@H]1C/C=C\CCCC(=O)O` was tested. Which growth did it give?
A: 21.7% (inactive)

Q: `O=C(Nc1ccc(I)cc1)c1cc([N+](=O)[O-])ccc1O` was tested. Which growth did it give?
A: -2.87% (active)

Q: For `O=C(CSc1nc(-c2ccc(Cl)cc2)cn1-c1ccc(Cl)cc1)c1ccc(Br)cc1`, which growth is on record?
A: 94% (inactive)

Q: With `N#CC1=C(N)n2nc(-c3ccncc3)nc2NC1c1cccc2ccccc12` (stereo unspecified) as the molecule, how does the growth read?
A: 82% (inactive)

Q: Which growth does the source give for `Cc1ccc2nc(-c3c(CCCO)noc3N)[nH]c(=O)c2c1` here?
A: 96.6% (inactive)

Q: How did the growth turn out when `COc1ccc(/C(=N\O)c2cc(OC)c(OC)c(OC)c2)c(OC)c1N` was run?
A: 48.9% (inactive)

Q: With `CCOc1ccc(/C=C/C=N/NC(N)=S)cc1` as the molecule, how does the growth read?
A: 82% (inactive)

Q: With `C=C1C(=O)O[C@H]2[C@H]1CC/C(COC(=O)NCCc1cccc(OC)c1)=C\CC[C@@]1(C)O[C@@H]21` as the molecule, how does the growth read?
A: 85.3% (inactive)

Q: How did the growth turn out when `Cc1c(C2=NNC(c3ccc4c(c3)OCO4)C2)[n+]([O-])c2ccccc2[n+]1[O-]` (stereo unspecified) was run?
A: 154% (inactive)

Q: `O=S(=O)(NCCCNc1cc(-c2cn(-c3ccccc3)nc2-c2cccc(O)c2)ccn1)c1ccc(Br)cc1` was tested. Which growth did it give?
A: -27.3% (active)

Q: `COc1cccc2nc(Nc3ccc(NC(=O)c4ccc5ncccc5c4)cc3)ccc12` was tested. Which growth did it give?
A: 70.2% (inactive)

Q: `COc1ncc(-c2ccc3ncnc(Nc4cccc(Cl)c4)c3c2)cc1NS(=O)(=O)CCN1CCOCC1` was tested. Which growth did it give?
A: -19.8% (active)

Q: With `O=C(OCCCCOC(=O)n1cnc2ccccc21)n1cnc2ccccc21` as the molecule, how does the growth read?
A: 101% (inactive)

Q: How did the growth turn out when `Cc1cc(C)c2c(=O)[nH]c(SCC(=O)Nc3cccc(S(=O)(=O)N(C)C)c3)nc2n1` was run?
A: 95.8% (inactive)

Q: How did the growth turn out when `Cc1ccc(S(=O)(=O)OCC(=O)Nc2ccc(C(=O)O)c(O)c2)cc1` was run?
A: 106% (inactive)

Q: `CN(C)c1nc(N)c(N=O)c(N)n1` was tested. Which growth did it give?
A: 118% (inactive)

Q: With `Cc1nc2scc(-c3ccccc3)n2c(=O)c1CCO` as the molecule, how does the growth read?
A: 102% (inactive)

Q: Which growth does the source give for `Cc1ccc2c(c1)C(C)Cc1c(ncnc1-n1cnc3ccccc31)N2C` (stereo unspecified) here?
A: 65.6% (inactive)

Q: Which growth does the source give for `O=S(=O)(NCCNc1cc(-c2cn(-c3ccccc3)nc2-c2ccccc2)ccn1)c1cccc2ccccc12` here?
A: 60.7% (inactive)

Q: How did the growth turn out when `CCCCCCOc1ccc(C2(Cl)c3ccccc3N(C)c3ccccc32)cc1` was run?
A: -21.5% (active)

Q: Which growth does the source give for `CN(C)C1CCC(NC2=CC(=O)C=CC2=O)CC1` (stereo unspecified) here?
A: 115% (inactive)

Q: How did the growth turn out when `CC(=O)N1Cc2ccccc2C(C)Cc2cc(Cl)ccc21` (stereo unspecified) was run?
A: 103% (inactive)

Q: How did the growth turn out when `NC(N)=NC(N)=Nc1ccccc1-c1ccccc1` was run?
A: 110% (inactive)

Q: How did the growth turn out when `Cc1oc2ncnc(Nc3ccccc3)c2c1C(=O)NCCO` was run?
A: 107% (inactive)

Q: `Cc1cc(NC(=O)COC(=O)c2sc3cc(F)ccc3c2Cl)no1` was tested. Which growth did it give?
A: 100% (inactive)

Q: `CC1(C)OC2COC3(C(=O)O)OC(C)(C)OC3C2O1` (stereo unspecified) was tested. Which growth did it give?
A: 109% (inactive)

Q: For `C/C(=C\c1csc(C)n1)[C@@H]1C[C@@H]2O[C@]2(C)CCC[C@H](C)[C@H](O)[C@@H](C)C(=O)C(C)(C)[C@@H](O)CC(=O)N1`, which growth is on record?
A: 66.3% (inactive)

Q: With `COc1cc2c(cc1OCCCCn1c(-c3cc(=O)c4ccccc4o3)nc3ccccc31)N=C[C@@H]1CCCN1C2=O` as the molecule, how does the growth read?
A: 109% (inactive)

Q: `COc1cc(-c2csc(NC(=O)c3cc(C(F)(F)F)cc(C(F)(F)F)c3)n2)cc(OC)c1OC` was tested. Which growth did it give?
A: 3.36% (active)
